TDP1 cell CPT = qHTS for Inhibitors of human tyrosyl-DNA phosphodiesterase 1 (TDP1): qHTS in cells in presence of CPT. chicken DT40 Tdp1-/-;hTDP1 cells + 20 nM CPT, ATP luminescence, 48 h. 420,000 tested, 12% active. AID 686979, 2013. Potency, µM (highest dose often 46.2 µM), for the others: at the highest dose activity change, negative = growth inhibition, hits mostly inhibitors; note: potency is the fitted concentration of half-maximal effect; nearly all actives have a fitted effect of over 55% in size
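Chicken DT40 Tdp1-/- cells complemented with human TDP1, 400 cells/well, exposed to compounds plus 20 nM camptothecin for at least 48 h at 37 C; viability read as ATP content by CellTiter-Glo luminescence.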
IL1B secr inh = qHTS for Inhibitors of Inflammasome Signaling: IL-1-beta AlphaLISA Primary Screen. AID 743279, 2014. activity change, % at 57.5 µM. 360,000 tested, 4.7% active. THP-1 LPS/ATP IL-1B secretion, AlphaLISA, 16 h; stronger effect = lower value; in the data active = activity change below about -50%; inconclusive = mostly about -30% to -49%
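Secreted IL-1B measured by AlphaLISA bead assay after 16 h compound exposure of THP-1 cells; compounds (final up to 57.5 uM) added 1 h before LPS (250 ng/mL) and ATP (1.25 mM) stimulation; lower signal means less secretion.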
DT40 TDP1 no CPT = qHTS for Inhibitors of human tyrosyl-DNA phosphodiesterase 1 (TDP1): qHTS in cells in absence of CPT | AID 686978, 2013 | Potency, µM (doses to about 46.2 µM), for the others: at the top dose activity change, negative = growth inhibition, most hits filed as inhibitors | DT40 Tdp1-/- hTDP1 cells, no CPT, ATP luminescence, 48 h | 420,000 tested, 15% active; note: potency is the fitted concentration of half-maximal effect; nearly all actives have a fitted effect of over 55% in size
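Readout: luminescence from CellTiter-Glo after 30 min in the dark at RT. Cells: DT40 Tdp1-/- with stable hTDP1, 400/well. Exposure: compounds alone, ≥48 hr, 37 °C.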
HT1080 IDH1KD tx = qHTS for induction of synthetic lethality in tumor cells producing 2HG: qHTS for the HT-1080-IDH1KD cell line. HT-1080 IDH1 knockdown viability, ATP luminescence, 48 h. Potency, µM (top dose mostly 46.1 µM), without a hit: at the top dose activity, negative = toxicity, actives largely listed as cytotoxic. 360,000 tested, 2% active;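 note: potency is the fitted concentration of half-maximal effect; 0% = DMSO wells and -100% = cell-free medium wells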
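After a 2 h attachment period, IDH1KD HT-1080 cells took pin-transferred compound for 48 h at 37 °C; ATP-based luminescence after 10 min room-temperature reagent incubation reported viability.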
HT1080NT lethal = qHTS for induction of synthetic lethality in tumor cells producing 2HG: qHTS for the HT-1080-NT fibrosarcoma cell line. Potency, µM (titrated, usually from 46.1 µM), for the others: at the highest dose activity, negative = less viability, usual class: cytotoxic. 360,000 tested, 1.6% active. HT-1080-NT fibrosarcoma viability, CellTiter-Glo ATP luminescence, 48 h. AID 686970, 2013;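 note: NT is the 2HG producing partner of a matched IDH1 knockdown line; potency is the fitted concentration of half-maximal effect; 0% = DMSO-treated cells and -100% = media-only wells without cells; nearly all actives have a fitted effect of over 55% in size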
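Read-out is CellTiter-Glo luminescence after 10 minutes at room temperature, following 48 hours' compound treatment of HT-1080-NT cells (750 cells/well, RPMI, 5% FBS, 37 degrees C).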
Active calls of the source: *; ? = inconclusive; · = no result given. Hits are enriched below; roughly 19% of the tested compounds scored in any of these assays. Unless noted, calls come from the whole dose curve; as a rule, active = well fitted curve in the direction sought with a large enough effect; inconclusive = small, poorly fitted or top-dose-only effect, or another doubt; inactive = no such curve, though single readings can be large; an effect the other way counts as inactive or inconclusive. Unless noted, % is set by controls: 0 for no effect and ±100 for the full control effect.

SMILES	TDP1 cell CPT	IL1B secr inh	DT40 TDP1 no CPT	HT1080 IDH1KD tx	HT1080NT lethal
Cc1cnc(SCc2ccccn2)nc1C1CCCN(C(=O)c2scc3c2CCCC3)C1 (centres undefined)	11.6µM*	·	10.3µM*	·	·
COC(COC(N)=O)C1=C(N2CC2)C(=O)C(C)=C(N2CC2)C1=O (centres undefined)	0.164µM*	-113.4*	0.164µM*	3.26µM*	6.51µM*
C#C[C@@]1(O)CCC2C3CCC4=C/C(=N/OCC(=O)NC(CCC(N)=O)C(=O)O)CC[C@]4(C)C3CC[C@@]21C (some centres undefined)	-4.1%	1.0	-9.0%	0.0%	7.3%
Cc1cccc(OP(=O)(Oc2ccccc2)OC(c2ccccc2)C(F)(F)F)c1 (centres undefined)	-22.1%	-0.8	18.4µM*	4.5%	1.5%
NC[C@@H](CC(=O)O)c1ccc(Cl)cc1	12.5%	·	-0.6%	·	·
Cc1nc2n(c(=O)c1CCN1CCC(c3noc4cc(F)ccc34)CC1)CCCC2	?	5.3	?	0.9%	8.3%
COc1cc(OC)c(OC)cc1CN1CCN(C(=O)COc2ccc3ccccc3c2)CC1	?	?	25.9µM*	-5.8%	-15.6%
Cc1ccc(O)c(C(=O)c2cc(C(=O)NCc3ccccc3)c(=O)n(Cc3ccccc3)c2)c1	7.31µM*	-29.9	11.6µM*	-10.0%	-9.6%
CCN(CC)c1ccc(/C=C2/C(=O)NC(=O)N(Cc3ccco3)C2=O)cc1	-1.0%	-64.3*	-2.6%	0.3%	-1.1%
C=CCN1C(=O)NC(=O)/C(=C\c2ccc(-c3ccccc3[N+](=O)[O-])o2)C1=O	?	-99.6*	18.4µM*	?	?
CC(=O)C1=C(O)C2C3c4c[nH]c5cccc(c45)CC3C(C)(C)N2C1=O (centres undefined)	10.3µM*	·	7.31µM*	·	·
CCOC(=O)c1ccc2[nH]c(-c3ccc(S(=O)(=O)F)cc3)cc(=O)c2c1	-27.3%	8.7	?	6.1%	3.9%
O=C(C1CC1)N1CCC(c2nc(-c3ccc(S(=O)(=O)N4CCCC4)cc3)no2)CC1	?	20.3	20.6µM*	?	-18.7%
CCN1CCN(CC(=O)c2c(C)n(Cc3ccccc3)c3ccc(OC)cc23)CC1	?	?	?	-11.4%	-19.1%
COc1ccc(C2C=C(c3ccccc3)Nc3nc(NC(=O)/C=C/c4ccccc4Cl)nn32)cc1 (centres undefined)	5.17µM*	·	3.66µM*	·	·
CC(=Nc1ccc(F)cc1)c1c(O)n(C)c(=O)[nH]c1=O	14.6%	36.0	-4.9%	4.0%	7.9%
CC(C)(C)C(=O)Nc1ccc(S(=O)(=O)N2CC3CC(C2)c2cccc(=O)n2C3)cc1 (centres undefined)	4.3%	-13.1	8.3%	6.8%	11.3%
COc1ccc(-c2ccc3c(c2)CN(C(=O)CCc2ccccc2)Cc2cnnn2-3)cc1	?	-16.9	?	?	?
CC(=O)C1=C(O)[C@@H]2[C@@H]3c4c[nH]c5cccc(c45)C[C@@H]3C(C)(C)N2C1=O	6.68µM*	·	4.22µM*	·	·
Cc1cnc(SCc2ccccn2)nc1C1CCCN(C(=O)c2ccc(-c3ccccc3F)cc2)C1 (centres undefined)	?	·	23.1µM*	·	·
C=C(C)COc1ccc(-c2n[nH]c(C)c2-c2ccc(Br)cc2)c(O)c1	18.4µM*	-91.6*	?	10µM*	10µM*
C=C[C@H]1CN2CC[C@H]1C[C@H]2c1[nH]c2ccccc2c1CCO	14.3%	·	-25.9%	·	·
S=c1[nH]nc(-c2ccc3ccccc3n2)n1-c1ccc2c(c1)OCCO2	-6.2%	31.9	?	-5.5%	-1.5%
CCOc1ccc(NC(=O)C2C3c4ccccc4C(c4ccccc43)C2C(=O)O)cc1 (centres undefined)	-14.0%	7.3	-19.0%	1.6%	-1.9%
COc1ccccc1/C=C1\C(=O)NC(=S)N(c2ccccc2)C1=O	-0.6%	0.0	20.2%	3.6%	9.0%
O=C1NC(=O)C(=Cc2ccc(Cl)cc2)C(=O)N1	3.3%	·	4.7%	0.4%	22.0%
c1ccc(-c2ccc(-c3[nH]ncc3CN3CCC(N4CCSCC4)CC3)cc2)cc1	?	-19.3	?	-7.1%	-4.2%
Cc1cc2c(cc1C)NP(=S)(c1ccccc1)N2	-9.9%	-11.3	-16.7%	?	-29.7%
O[C@@H](Cc1ccncc1)C(Cl)(Cl)Cl	-4.3%	·	-24.1%	·	·

Screening results from PubChem.
